Measurements published in the supplement of paper PMC8183993.
Counter-ions that a name gives are not always drawn. ± gives the standard deviation of the averaged measurements. In all, about 3,200 compounds were measured (“nuclei count (viability) relative to DMSO”: median about 99, lowest 2% from about 16 on). This excerpt belongs to a sample that is enriched for the lowest values.

What follows are compounds tested on U2OS (assay: nuclei count (viability) relative to DMSO (% of DMSO); higher = more viable cells). Conditions: 10 µM; 24 h.
Method: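 Primary image-based screen in U2OS cells: compounds at 10 uM for 24 h, then a 1 h o-propargyl-puromycin (OPP) pulse, click labelling, and high-throughput microscopy. Mean cytoplasmic OPP intensity and nuclei count were normalised to DMSO wells within each plate (DMSO = 100) and averaged over triplicate plates.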

SMILES	nuclei count
O=C1/C(=C/c2ccccc2)C[C@@]2(O)[C@H]3Cc4ccc(O)c5c4[C@@]2(CCN3CC2CC2)[C@H]1O5 [BNTX maleate]	3.38
O=C1CC[C@@]2(O)[C@H]3Cc4ccc(O)c5c4[C@@]2(CCN3CC2CC2)[C@H]1O5 [Naltrexone hydrochloride dihydrate]	105
Oc1ccc2c3c1O[C@H]1c4[nH]c5c(c4C[C@@]4(O)[C@@H](C2)N(CC2CC2)CC[C@]314)C[C@@]1(O)[C@H]2Cc3ccc(O)c4c3[C@@]1(CCN2CC1CC1)[C@H]5O4 [nor-Binaltorphimine dihydrochloride]	99.1
CCN(CC)CCO[C@H]1CC[C@@]2(C)C(=CC[C@@H]3[C@@H]2CC[C@]2(C)C(=O)CC[C@@H]32)C1	97
CC(=O)O[C@H]1CC[C@@]2(C)C(=CC[C@@H]3[C@@H]2CC[C@]2(C)C(=O)CC[C@@H]32)C1 [Dehydroisoandosterone 3-acetate]	96.3
C[C@@H]1CC[C@@]2(OC1)O[C@H]1C[C@H]3[C@@H]4CC=C5C[C@@H](O[C@@H]6O[C@H](CO)[C@@H](O[C@@H]7O[C@@H](C)[C@H](O)[C@@H](O)[C@H]7O)[C@H](O)[C@H]6O[C@@H]6O[C@@H](C)[C@H](O)[C@@H](O)[C@H]6O)CC[C@]5(C)[C@H]4CC[C@]3(C)[C@H]1[C@@H]2C [Dioscin (Collettiside III)]	9.01
CO[C@@H]1[C@H](OC(=O)NC(=O)CCl)CC[C@]2(CO2)[C@H]1[C@@]1(C)O[C@@H]1CC=C(C)C	92.6
Cc1onc(O)c1C[C@H](N)C(=O)O	102
CCC(=O)CCCCC[C@@H]1NC(=O)[C@H]2CCCCN2C(=O)[C@H]([C@@H](C)CC)NC(=O)[C@H](Cc2cn(OC)c3ccccc23)NC1=O [Apicidin]	54.1 ± 37
CN(C(=O)Cc1ccccc1)C(CN1CCCC1)c1ccccc1 (stereo unspecified) [N-MPPP Hydrochloride]	87.9
CN[C@@H]1C[C@H]2O[C@@](C)([C@@H]1OC)n1c3ccccc3c3c4c(c5c6ccccc6n2c5c31)C(=O)NC4 [Staurosporine]	10.1
O=C1NC(=O)c2c1c1c3ccccc3n3c1c1c2c2ccccc2n1[C@H]1CC[C@@H]3O1	60.9
O=C1CN=C(c2cccc(Br)c2)c2oc3ccccc3c2N1	78.5
Clc1ccccc1C(c1ccccc1)(c1ccccc1)n1cccn1	102
CC(C)(c1ccc(OCC2CO2)cc1)c1ccc(OCC2CO2)cc1 (stereo unspecified)	86.6 ± 6.1
CCN1C[C@]2(COC(=O)c3ccccc3N3C(=O)C[C@H](C)C3=O)CC[C@H](OC)[C@@]34[C@@H]5C[C@H]6[C@H](OC)[C@@H]5[C@](O)(C[C@@H]6OC)[C@](O)([C@@H](OC)[C@H]23)[C@@H]14 [Methyllycaconitine citrate]	109
CC(=O)N1CC[N+](C)(C)CC1 [4-Acetyl-1,1-dimethylpiperazinium iodide]	103
COc1cc([C@@H]2c3cc4c(cc3[C@H](O)[C@H]3COC(=O)[C@H]23)OCO4)cc(OC)c1OC [Podophyllotoxin]	15.6

SMILES	nuclei count
CC(C(=O)OC1CC2CCC(C1)N2C)c1ccc(Br)cc1 (stereo unspecified) [PG-9 maleate]	98.8
O=C1Nc2cc(Cl)c(Cl)cc2N2CCNCC12 (stereo unspecified)	95.9
CC12NC(Cc3ccccc31)c1ccccc12 (single isomer, unassigned; (+)) [(+)-MK 801 maleate]	94.2
O=C(CCCN1CCC2(CC1)C(=O)N(Cc1cccc(F)c1)CN2c1ccccc1)c1ccc(F)cc1 [3'-Fluorobenzylspiperone maleate]	29.4
COc1ccc(C[C@H]2NC[C@H](O)[C@H]2OC(C)=O)cc1 [Anisomycin]	12.5 ± 8.3
CC(C)n1cnc2c(C(=O)N[C@H]3CN4CCC3CC4)cc(Cl)cc21	96.2
CCCCC/C=C\C/C=C\C/C=C\C/C=C\CCCC(=O)Nc1ccc(O)cc1	97
COc1cc2c(cc1O)C(CCc1ccc(Cl)cc1)N(C)CC2 (stereo unspecified)	104
CC1(C)CCCC(C)(C)N1[O]	91.7
CC(C)(Cc1c[nH]c2ccc(Cl)cc12)NCCOc1ccccc1OCC1CC1	11.3
N#CC(C#N)=Cc1ccc(O)cc1 [Tyrphostin 8]	102
COc1ccc(C(=O)c2c(C)n(CCN3CCOCC3)c3cc(I)ccc23)cc1	80
C[CH2][Hg][S]c1ccccc1C(=O)[O-].[Na+] [Thimerosal]	5.97
CC(=O)C1=C(O)[C@@H]2[C@H]3c4c[nH]c5cccc(c45)C[C@H]3C(C)(C)N2C1=O [Cyclopiazonic Acid]	90.3
CC(=O)C1=C(O)[C@@H]2[C@H]3c4c[nH]c5cccc(c45)C[C@H]3C(C)(C)N2C1=O [Cyclopiazonic acid]	75.5
CC(C)(O)[C@H]1O[C@H]2CC[C@@]3(C)[C@@](O)(CC[C@H]4Cc5c([nH]c6ccccc56)[C@@]43C)C2=CC1=O [Paxilline]	91.2 ± 11
CN1C(=O)[C@]23CC4=CC=C[C@H](O)[C@H]4N2C(=O)[C@@]1(CO)SS3 [Gliotoxin]	36
Cc1ccc(C[N+](C)(C)C)o1 [5-Methylfurmethiodide]	91.6
